# ± gives the standard deviation.
# Experiments:
# Conditions in all cases: modulator concentration 10 µM
# [1] = system: RAW-Dual (murine macrophage reporter line); test: NF-kB reporter (SEAP) activity fold change vs agonist alone; higher = enhanced NF-kB activity
# Summary of the method: (§1)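 RAW-Dual murine macrophage reporter cells were seeded at 50 000 per well in 384-well plates and pre-incubated 1 hour at 37 °C with compound pin-transferred to 10 μM final. After 1 hour, a PRR agonist was added and cells incubated overnight. Supernatant NF-κB (SEAP, QUANTI-Blue, 620 nm absorbance) and IRF (Lucia luciferase, QUANTI-Luc, luminescence) signals were divided by the mean agonist-only control on the same plate to give fold change. Two replicate plates were averaged, with errors by propagation.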
# [2] = system: RAW-Dual (murine macrophage reporter line); test: IRF reporter (Lucia luciferase) activity fold change vs agonist alone; higher = enhanced IRF activity
# Summary of the method: as §1
# [3] = system: RAW-Dual (murine macrophage reporter line); test: viability score (confluency relative to resting cells, overnight) (fraction); higher = more viable, active = viable (0.7 or more)
# Summary of the method: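 RAW-Dual macrophages in 384-well plates were incubated overnight with compound, final concentration 10 μM. Confluency images from IncuCyte were processed in IncuCyte software into two masks covering all imaged wells. The viability score is each well's confluency relative to resting cells, and a compound met the cutoff when both masks exceeded 70% of resting cells.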
# [4] = agonist: CpG ODN 1826 0.5 ug/mL
Structure (SMILES),"NF-kB reporter [1, 4]",NF-kB reporter ([1]; agonist: LPS 0.1 ug/mL),NF-kB reporter ([1]; agonist: MPLA […]),IRF reporter ([2]; agonist: 3'3'-cGAMP 10 ug/mL),IRF reporter ([2]; agonist: LPS 0.1 ug/mL),IRF reporter ([2]; agonist: MPLA […]),viability score [3]
CC1CCc2c(N3CCC(O)CC3)c(F)cc3c(=O)c(C(=O)O)cn1c23 (stereo unspecified),0.975 ± 0.091,0.889 ± 0.051,0.992 ± 0.051,1.03 ± 0.077,0.897 ± 0.046,0.946 ± 0.11,0.995 (active)
NC(=O)c1ncn([C@@H]2O[C@H](CO)[C@@H](O)[C@H]2O)c1N,1.11 ± 0.086,1.03 ± 0.051,1.04 ± 0.041,0.94 ± 0.052,0.977 ± 0.089,0.949 ± 0.12,0.994 (active)
O=c1c(O)c(-c2cc(O)c(O)c(O)c2)oc2cc(O)cc(O)c12,1.51 ± 0.41,0.772 ± 0.04,0.968 ± 0.064,0.582 ± 0.035,0.894 ± 0.23,1.01 ± 0.21,0.908 (active)
COc1c(C)c2c(c(O)c1CC=C(C)CCC(=O)O)C(=O)OC2,0.695 ± 0.23,0.118 ± 0.008,0.367 ± 0.023,0.287 ± 0.0097,1.16 ± 0.15,1.55 ± 0.16,0.547 (inactive)
Cn1ccc(C(=O)Nc2nc(C(C)(C)C)cs2)n1,0.805 ± 0.063,1 ± 0.082,1.19 ± 0.083,0.993 ± 0.055,1.31 ± 0.18,1.57 ± 0.44,0.675 (inactive)
NC(=O)c1nc(F)cnc1O,1.06 ± 0.25,1.04 ± 0.051,2.37 ± 1.4,0.897 ± 0.031,1.27 ± 0.14,1.39 ± 0.14,1.01 (active)
CCC(=O)c1ccc(N2CCCCCC2)c(F)c1,0.864 ± 0.067,0.96 ± 0.074,1.14 ± 0.16,1 ± 0.048,1.61 ± 0.1,2.1 ± 0.18,0.982 (active)
Cc1ccccc1OCC(O)CO (stereo unspecified),0.813 ± 0.22,1.08 ± 0.054,0.955 ± 0.07,0.93 ± 0.058,0.951 ± 0.13,1.02 ± 0.12,0.997 (active)
CC(C)(C)NCC(O)COc1cccc2c1CC(O)C(O)C2 (stereo unspecified),1.26 ± 0.3,1 ± 0.11,1.05 ± 0.095,0.919 ± 0.045,1.04 ± 0.16,0.968 ± 0.17,0.931 (active)
Cc1ccc(CSc2nc3sc4c(c3c(=O)n2-c2ccccc2)CC(C)(C)OC4)c(C)c1,0.984 ± 0.093,1.06 ± 0.075,0.91 ± 0.054,1.05 ± 0.039,1.41 ± 0.12,1.1 ± 0.21,1.02 (active)
COC(=O)C1=C(C)N(c2ccc(F)cc2)C(=O)C1,1 ± 0.092,0.811 ± 0.08,0.813 ± 0.071,0.516 ± 0.025,0.865 ± 0.068,0.505 ± 0.065,1.01 (active)
Cc1ccc2c(c1)C1(c3ccccc3)Nc3ccc(C)cc3C1(c1ccccc1)N2 (stereo unspecified),0.878 ± 0.082,0.904 ± 0.078,0.86 ± 0.085,0.864 ± 0.071,0.996 ± 0.14,0.969 ± 0.19,1.02 (active)
COc1cc(OC)cc(C(=O)N2CCN(c3ccc(Nc4cccc(C)n4)nn3)CC2)c1,0.54 ± 0.042,0.981 ± 0.081,1.01 ± 0.029,0.904 ± 0.039,0.951 ± 0.096,1.12 ± 0.2,0.996 (active)

# — the supplement of paper PMC10646978
